Targets with a hit are over-represented here; the source holds about 8,800 in all. About 0.5% of all pairs of compound and target were hits. A number with no mark means an inactive call.
Key:
Assay in all cases: log2 fold change, soluble protein after heating vs DMSO (PISA); higher = thermal stabilisation; K562 lysate, 10 uM; active = over 0.2 and 3.5 SD of the protein, either way, in both replicates (recomputed)
alvocidib = compound: CN1CC[C@H](c2c(O)cc(O)c3c(=O)cc(-c4ccccc4Cl)oc23)[C@H](O)C1 [alvocidib]
Procedure, shortened: (§1)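 Thermal stability, expressed as log-two fold change relative to solvent controls, is given from duplicates. Crude K562 extract in PBS pH 7.4 with 1 mM MgCl2, at 1 mg/mL protein, was treated with 10 μM compound for 30 min and heated in aliquots for 3 min across 48°C-58°C. After pooling, adjustment to 0.5% NP-40 at 4°C and centrifugation at 21,000xg for 90 min, supernatant protein was measured by TMTpro 16plex LC-MS/MS with channel sums equalised.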

Tubastatin A = compound: CN1CCc2c(c3ccccc3n2Cc2ccc(C(=O)NO)cc2)C1 [Tubastatin A]
Procedure, shortened: as §1

[1] = compound: CNC(=O)C1=CC=CC=C1NC2=NC(=NC=C2Cl)NC3=C(C=C(C=C3)N4CCOCC4)OC
Procedure, shortened: as §1

defactinib = compound: CNC(=O)c1ccc(Nc2ncc(C(F)(F)F)c(NCc3nccnc3N(C)S(C)(=O)=O)n2)cc1 [defactinib]
Procedure, shortened: as §1

[2] = compound: CNc1nc(-c2ccc3c(N)n[nH]c3c2)cc(N2C[C@@H](C(=O)NC3CCCCC3)CC[C@H]2C)n1
Procedure, shortened: as §1

encorafenib = compound: COC(=O)N[C@@H](C)CNc1nccc(-c2cn(C(C)C)nc2-c2cc(Cl)cc(NS(C)(=O)=O)c2F)n1 [encorafenib]
Procedure, shortened: as §1

[3] = compound: COC(=O)[C@H](CCSC)NC(=O)C1=C(C=C(C=C1)NC[C@H](CS)N)C2=CC=CC=C2
Procedure, shortened: as §1

alisertib = compound: COc1cc(Nc2ncc3c(n2)-c2ccc(Cl)cc2C(c2c(F)cccc2OC)=NC3)ccc1C(=O)O [alisertib]
Procedure, shortened: as §1

[4] = compound: COc1cc2nc(-c3cc(F)ccc3O)nc(N[C@@H]3CNC[C@H]3C(C)(C)O)c2cc1OC
Procedure, shortened: as §1

gefitinib = compound: COc1cc2ncnc(Nc3ccc(F)c(Cl)c3)c2cc1OCCCN1CCOCC1 [gefitinib]
Procedure, shortened: as §1

lapatinib = compound: CS(=O)(=O)CCNCc1ccc(-c2ccc3ncnc(Nc4ccc(OCc5cccc(F)c5)c(Cl)c4)c3c2)o1 [lapatinib]
Procedure, shortened: as §1

pictilisib = compound: CS(=O)(=O)N1CCN(Cc2cc3nc(-c4cccc5[nH]ncc45)nc(N4CCOCC4)c3s2)CC1 [pictilisib]
Procedure, shortened: as §1

crizotinib = compound: C[C@@H](Oc1cc(-c2cnn(C3CCNCC3)c2)cnc1N)c1c(Cl)ccc(F)c1Cl [crizotinib]
Procedure, shortened: as §1

[5] = compound: C[C@H](C1=CC=C(C=C1)C(=O)NC2=C3C=CNC3=NC=C2)N
Procedure, shortened: as §1

duvelisib = compound: C[C@H](Nc1ncnc2nc[nH]c12)c1cc2cccc(Cl)c2c(=O)n1-c1ccccc1 [duvelisib]
Procedure, shortened: as §1

gandotinib = compound: Cc1cc(Nc2cc(CN3CCOCC3)c3nc(C)c(Cc4ccc(Cl)cc4F)n3n2)n[nH]1 [gandotinib]
Procedure, shortened: as §1

tozasertib = compound: Cc1cc(Nc2cc(N3CCN(C)CC3)nc(Sc3ccc(NC(=O)C4CC4)cc3)n2)n[nH]1 [tozasertib]
Procedure, shortened: as §1

doramapimod = compound: Cc1ccc(-n2nc(C(C)(C)C)cc2NC(=O)Nc2ccc(OCCN3CCOCC3)c3ccccc23)cc1 [doramapimod]
Procedure, shortened: as §1

bafetinib = compound: Cc1ccc(NC(=O)c2ccc(CN3CC[C@H](N(C)C)C3)c(C(F)(F)F)c2)cc1Nc1nccc(-c2cncnc2)n1 [bafetinib]
Procedure, shortened: as §1

[6] = compound: Cc1cccc(CC(=O)N2CCc3c2ccc(-c2cn(C)c4ncnc(N)c24)c3F)n1
Procedure, shortened: as §1

Chain of UniProt Q8NG31 (Q8NG31 whole entry, looked up): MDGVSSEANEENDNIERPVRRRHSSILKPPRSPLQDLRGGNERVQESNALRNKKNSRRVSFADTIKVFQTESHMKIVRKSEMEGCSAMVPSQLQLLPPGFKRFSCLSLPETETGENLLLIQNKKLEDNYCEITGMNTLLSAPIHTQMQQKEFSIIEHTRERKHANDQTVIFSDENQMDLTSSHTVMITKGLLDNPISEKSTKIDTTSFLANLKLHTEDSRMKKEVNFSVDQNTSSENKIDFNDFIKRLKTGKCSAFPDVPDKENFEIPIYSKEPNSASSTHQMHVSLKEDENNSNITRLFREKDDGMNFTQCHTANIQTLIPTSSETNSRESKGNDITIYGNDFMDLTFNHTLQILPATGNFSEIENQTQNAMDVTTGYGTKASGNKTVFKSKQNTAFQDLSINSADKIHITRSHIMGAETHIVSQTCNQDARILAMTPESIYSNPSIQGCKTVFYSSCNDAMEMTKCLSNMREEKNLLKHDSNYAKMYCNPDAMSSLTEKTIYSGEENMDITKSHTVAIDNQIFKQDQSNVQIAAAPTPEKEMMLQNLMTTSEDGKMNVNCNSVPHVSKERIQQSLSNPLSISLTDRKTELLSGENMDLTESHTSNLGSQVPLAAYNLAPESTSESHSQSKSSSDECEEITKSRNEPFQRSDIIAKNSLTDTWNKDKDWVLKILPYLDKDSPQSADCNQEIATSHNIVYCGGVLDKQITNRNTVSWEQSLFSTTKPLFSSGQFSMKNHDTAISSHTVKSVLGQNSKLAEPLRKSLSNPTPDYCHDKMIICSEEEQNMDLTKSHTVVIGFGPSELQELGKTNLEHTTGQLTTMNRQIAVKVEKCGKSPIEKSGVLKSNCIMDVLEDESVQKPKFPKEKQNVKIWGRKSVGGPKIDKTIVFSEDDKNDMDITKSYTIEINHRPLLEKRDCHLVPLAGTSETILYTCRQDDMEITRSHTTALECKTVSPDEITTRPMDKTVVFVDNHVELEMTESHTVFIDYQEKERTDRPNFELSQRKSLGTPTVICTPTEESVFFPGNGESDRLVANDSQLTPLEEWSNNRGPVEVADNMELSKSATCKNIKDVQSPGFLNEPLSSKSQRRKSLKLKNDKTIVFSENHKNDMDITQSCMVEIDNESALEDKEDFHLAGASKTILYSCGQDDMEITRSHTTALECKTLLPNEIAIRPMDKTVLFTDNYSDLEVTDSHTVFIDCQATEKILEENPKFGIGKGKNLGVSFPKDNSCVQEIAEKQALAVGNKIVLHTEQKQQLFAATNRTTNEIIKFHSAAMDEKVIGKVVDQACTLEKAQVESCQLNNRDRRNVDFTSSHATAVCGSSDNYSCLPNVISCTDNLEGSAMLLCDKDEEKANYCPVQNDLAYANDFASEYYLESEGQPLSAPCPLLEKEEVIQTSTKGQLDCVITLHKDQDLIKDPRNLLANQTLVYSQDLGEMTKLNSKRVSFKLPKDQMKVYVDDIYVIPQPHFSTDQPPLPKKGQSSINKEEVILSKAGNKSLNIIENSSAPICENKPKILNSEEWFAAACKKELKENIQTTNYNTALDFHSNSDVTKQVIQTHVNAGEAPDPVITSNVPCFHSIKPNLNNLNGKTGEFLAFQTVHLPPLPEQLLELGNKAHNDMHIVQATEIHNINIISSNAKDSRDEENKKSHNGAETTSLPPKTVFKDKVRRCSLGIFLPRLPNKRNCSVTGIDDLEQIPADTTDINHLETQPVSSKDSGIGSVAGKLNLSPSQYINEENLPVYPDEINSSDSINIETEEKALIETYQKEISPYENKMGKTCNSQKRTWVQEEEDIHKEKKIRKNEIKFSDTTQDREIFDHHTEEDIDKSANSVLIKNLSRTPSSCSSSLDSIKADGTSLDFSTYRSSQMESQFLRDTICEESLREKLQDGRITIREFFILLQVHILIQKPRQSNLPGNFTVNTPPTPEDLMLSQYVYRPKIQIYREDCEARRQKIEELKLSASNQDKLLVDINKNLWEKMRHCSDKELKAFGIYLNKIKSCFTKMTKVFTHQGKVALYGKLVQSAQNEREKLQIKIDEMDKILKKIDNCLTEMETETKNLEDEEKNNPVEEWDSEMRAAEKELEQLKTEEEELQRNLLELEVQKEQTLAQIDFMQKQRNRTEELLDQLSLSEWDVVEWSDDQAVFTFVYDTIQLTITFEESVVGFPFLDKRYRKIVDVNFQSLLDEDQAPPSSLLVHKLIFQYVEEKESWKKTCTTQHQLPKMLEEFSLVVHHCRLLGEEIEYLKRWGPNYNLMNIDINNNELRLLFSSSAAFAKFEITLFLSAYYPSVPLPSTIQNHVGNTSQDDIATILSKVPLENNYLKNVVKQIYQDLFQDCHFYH
Chain of UniProt Q8NE86 (Q8NE86 whole entry, looked up): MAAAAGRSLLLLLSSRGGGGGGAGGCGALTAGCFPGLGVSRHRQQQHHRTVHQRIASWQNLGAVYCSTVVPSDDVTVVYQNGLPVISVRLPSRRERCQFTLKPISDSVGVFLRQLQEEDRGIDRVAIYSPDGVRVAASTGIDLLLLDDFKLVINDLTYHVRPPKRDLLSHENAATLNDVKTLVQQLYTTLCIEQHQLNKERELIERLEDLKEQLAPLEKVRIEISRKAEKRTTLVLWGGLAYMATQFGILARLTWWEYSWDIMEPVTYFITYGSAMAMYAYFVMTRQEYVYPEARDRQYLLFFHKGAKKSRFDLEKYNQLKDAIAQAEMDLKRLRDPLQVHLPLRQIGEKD
Chain of UniProt P40692 (P40692 whole entry, looked up): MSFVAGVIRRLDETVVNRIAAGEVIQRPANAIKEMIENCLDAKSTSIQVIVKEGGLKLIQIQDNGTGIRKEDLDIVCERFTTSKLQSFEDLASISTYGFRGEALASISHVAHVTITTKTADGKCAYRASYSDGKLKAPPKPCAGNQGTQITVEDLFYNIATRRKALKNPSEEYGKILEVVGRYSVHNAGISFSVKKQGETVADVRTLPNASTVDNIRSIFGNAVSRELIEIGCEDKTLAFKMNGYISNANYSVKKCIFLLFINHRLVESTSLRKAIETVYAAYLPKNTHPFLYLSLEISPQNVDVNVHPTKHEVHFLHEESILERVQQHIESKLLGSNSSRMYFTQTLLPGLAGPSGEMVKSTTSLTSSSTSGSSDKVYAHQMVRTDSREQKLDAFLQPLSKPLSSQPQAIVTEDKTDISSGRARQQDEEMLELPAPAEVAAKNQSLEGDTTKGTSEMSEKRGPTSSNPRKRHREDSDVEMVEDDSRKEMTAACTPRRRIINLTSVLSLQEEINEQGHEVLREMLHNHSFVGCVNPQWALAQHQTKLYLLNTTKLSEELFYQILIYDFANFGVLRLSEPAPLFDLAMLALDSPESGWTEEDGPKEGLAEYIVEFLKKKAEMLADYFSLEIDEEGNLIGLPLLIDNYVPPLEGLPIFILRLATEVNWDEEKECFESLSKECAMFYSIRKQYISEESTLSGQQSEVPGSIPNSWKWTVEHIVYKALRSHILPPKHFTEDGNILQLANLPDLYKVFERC
Chain of UniProt Q86V48 (Q86V48 whole entry, looked up): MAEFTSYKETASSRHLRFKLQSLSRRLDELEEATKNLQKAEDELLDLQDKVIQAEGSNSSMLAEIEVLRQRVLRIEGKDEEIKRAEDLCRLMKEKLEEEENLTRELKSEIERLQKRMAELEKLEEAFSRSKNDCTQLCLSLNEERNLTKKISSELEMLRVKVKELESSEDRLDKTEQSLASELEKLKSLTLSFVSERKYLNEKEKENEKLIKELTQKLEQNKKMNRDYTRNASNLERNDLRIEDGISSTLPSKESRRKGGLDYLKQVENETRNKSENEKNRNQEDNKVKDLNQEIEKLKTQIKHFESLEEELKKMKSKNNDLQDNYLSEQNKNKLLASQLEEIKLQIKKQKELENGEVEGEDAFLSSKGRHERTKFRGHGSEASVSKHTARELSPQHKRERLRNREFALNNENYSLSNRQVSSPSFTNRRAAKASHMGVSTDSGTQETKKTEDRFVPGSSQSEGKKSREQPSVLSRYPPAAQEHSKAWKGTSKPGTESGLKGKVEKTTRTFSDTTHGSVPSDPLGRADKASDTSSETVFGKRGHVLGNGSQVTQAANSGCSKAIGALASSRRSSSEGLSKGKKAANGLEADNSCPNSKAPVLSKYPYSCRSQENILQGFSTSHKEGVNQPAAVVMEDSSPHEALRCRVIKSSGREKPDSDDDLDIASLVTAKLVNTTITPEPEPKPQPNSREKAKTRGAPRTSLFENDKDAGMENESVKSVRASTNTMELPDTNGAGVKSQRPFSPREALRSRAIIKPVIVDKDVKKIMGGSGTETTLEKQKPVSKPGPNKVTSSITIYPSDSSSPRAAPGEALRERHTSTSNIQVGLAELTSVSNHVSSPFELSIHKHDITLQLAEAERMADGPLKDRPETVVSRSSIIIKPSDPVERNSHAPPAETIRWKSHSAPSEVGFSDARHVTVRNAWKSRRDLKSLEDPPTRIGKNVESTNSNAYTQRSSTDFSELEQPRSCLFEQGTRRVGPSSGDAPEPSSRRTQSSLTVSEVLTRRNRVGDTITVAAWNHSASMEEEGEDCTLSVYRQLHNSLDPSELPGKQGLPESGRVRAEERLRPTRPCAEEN
Chain of UniProt Q96IZ6 (Q96IZ6 whole entry, looked up): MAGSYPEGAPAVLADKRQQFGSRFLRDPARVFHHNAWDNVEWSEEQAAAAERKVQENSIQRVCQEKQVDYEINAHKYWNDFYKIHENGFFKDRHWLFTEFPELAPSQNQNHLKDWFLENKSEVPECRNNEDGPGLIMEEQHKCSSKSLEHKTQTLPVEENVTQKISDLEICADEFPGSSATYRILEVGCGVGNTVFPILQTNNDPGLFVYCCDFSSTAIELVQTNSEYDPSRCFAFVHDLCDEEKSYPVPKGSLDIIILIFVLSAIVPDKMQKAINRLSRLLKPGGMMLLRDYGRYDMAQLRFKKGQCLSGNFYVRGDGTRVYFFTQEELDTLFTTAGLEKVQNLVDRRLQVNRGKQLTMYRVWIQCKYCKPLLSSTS

Row | Target | log2 fold change (alvocidib) | log2 fold change (Tubastatin A) | log2 fold change [1] | log2 fold change (defactinib) | log2 fold change [2] | log2 fold change (encorafenib) | log2 fold change [3] | log2 fold change (alisertib) | log2 fold change [4] | log2 fold change (gefitinib) | log2 fold change (lapatinib) | log2 fold change (pictilisib) | log2 fold change (crizotinib) | log2 fold change [5] | log2 fold change (duvelisib) | log2 fold change (gandotinib) | log2 fold change (tozasertib) | log2 fold change (doramapimod) | log2 fold change (bafetinib) | log2 fold change [6]
1 | LPIN1 isoform 7 (UniProt Q14693) | -0.054 | -0.05 | -0.006 | 0.003 | -0.1 | 0.089 | -0.064 | -0.028 | 0.007 | -0.04 | -0.052 | -0.082 | -0.035 | -0.069 | -0.097 | -0.005 | 0.012 | 0.013 | -0.04 | 0.097
2 | MCMBP (UniProt Q9BTE3) | 0.035 | -0.078 | 0.029 | 0.041 | -0.003 | -0.001 | 0.074 | 0.005 | 0 | 0.011 | 0.008 | -0.027 | -0.032 | 0.048 | 0.002 | -0.083 | -0.007 | -0.001 | -0.007 | -0.048
3 | MCU (UniProt Q8NE86) | 0.011 | 0.045 | 0.026 | 0.037 | -0.067 | 0.016 | -0.035 | 0.01 | -0.063 | -0.091 | -0.145 | -0.041 | -0.125 | -0.03 | 0.037 | -0.311 (active) | -0.02 | 0.085 | -0.108 | 0.032
4 | LUZP1 (UniProt Q86V48) | -0.027 | -0.061 | 0.099 | -0.056 | 0.004 | 0.023 | -0.074 | -0.014 | 0.012 | 0.039 | -0.006 | -0.02 | -0.012 | 0.008 | -0.026 | 0.036 | -0.011 | -0.009 | -0.034 | -0.011
5 | MED12 isoform 2 (UniProt Q93074) | -0.022 | -0.161 | -0.02 | 0.029 | -0.041 | 0.028 | 0.06 | 0.016 | -0.011 | 0.027 | 0.009 | 0.017 | -0.017 | 0.002 | 0 | -0.072 | -0.033 | 0.011 | -0.012 | -0.011
6 | LIMK2 isoform 3 (UniProt P53671) | -0.002 | 0.02 | 0.068 | -0.026 | 0.102 | 0.204 | -0.189 | 0.031 | 0.033 | -0.141 | 0.029 | 0.112 | -0.138 | 0.626 (active) | -0.035 | -0.144 | 0.01 | 0.109 | -0.108 | -0.037
7 | KNL1 (UniProt Q8NG31) | -0.008 | -0.073 | 0.024 | -0.007 | 0.018 | 0.043 | 0.055 | -0.032 | 0.004 | 0.008 | 0.007 | -0.031 | -0.015 | -0.011 | -0.001 | -0.032 | -0.027 | 0.008 | -0.017 | 0.016
8 | MAPK1 (UniProt P28482) | 0.051 | 0.061 | 0.242 (active) | 0.091 | -0.007 | -0.062 | 0.031 | -0.038 | 0.043 | 0.014 | -0.018 | 0.005 | 0.065 | -0.004 | 0.004 | 0.036 | -0.01 | -0.013 | 0.004 | -0.061
9 | METTL7A (UniProt Q9H8H3) | -0.079 | 0.014 | 0.003 | 0.011 | 0.041 | -0.041 | 0.151 | -0.036 | -0.01 | -0.046 | 0.023 | 0.019 | 0.177 | -0.019 | 0.021 | 0.226 | -0.081 | 0.071 | 0.048 | 0.019
10 | LZTS1 (UniProt Q9Y250) | 0.054 | 0.326 | -0.037 | -0.101 | 0.709 | -0.071 | 0.001 | -0.022 | 0.129 | -0.08 | -0.136 | -0.222 | -0.821 | -0.233 | 0.308 | -0.137 | -0.1 | 0.177 | -0.268 | 0.083
11 | KNOP1 (UniProt Q1ED39) | -0.004 | 0.151 | 0.062 | 0.413 (active) | 0.337 | -0.023 | 0.022 | -0.065 | 0.097 | -0.03 | -0.046 | 0.03 | -0.068 | 0.004 | 0.022 | 0.027 | -0.085 | 0.1 | -0.06 | -0.011
12 | LSG1 (UniProt Q9H089) | -0.079 | -0.016 | -0.046 | 0.003 | -0.077 | 0.046 | 0.303 (active) | -0.017 | -0.028 | -0.059 | -0.002 | -0.044 | -0.191 | -0.099 | -0.075 | 0.037 | -0.03 | 0.085 | -0.077 | 0.072
13 | KLC2 (UniProt Q9H0B6) | -0.034 | -0.072 | 0.004 | -0.048 | -0.006 | 0.01 | 0.043 | -0.038 | 0.001 | -0.098 | -0.012 | -0.057 | -0.047 | 0.025 | -0.031 | -0.145 | 0.012 | 0.065 | -0.043 | 0.074
14 | METTL2A (UniProt Q96IZ6) | 0.023 | -0.079 | 0.058 | 0.019 | -0.028 | -0.007 | 0.055 | -0.057 | 0.029 | 0.04 | -0.001 | -0.049 | -0.026 | 0.056 | 0.052 | -0.065 | 0.029 | 0.035 | -0.017 | -0.065
15 | MLH1 (UniProt P40692) | 0.011 | -0.167 | -0.039 | 0.004 | -0.013 | 0.044 | 0.129 | -0.01 | 0.048 | -0.053 | -0.006 | 0.001 | -0.085 | -0.035 | 0.016 | -0.04 | -0.043 | 0.013 | -0.063 | 0.038

Source: the supplement of paper PMC10849652
